Where “and” joins values, the source holds several entries; their conditions need not be identical. Equal entries are not always repeated.
Assay: qHTS profiling of the MIPE4 collection as inhibitors of Plasmodium falciparum (DD2) proliferation (Rep 2) (AID 743346)
Details: P. falciparum Dd2 in erythrocytes, SYBR Green DNA, 72 h; at 28.5 µM unless noted
Description: Plasmodium falciparum is a virulent malarial parasite that kills 1-2 million people worldwide each year. Transmitted by mosquitoes, the sporozoite form of the parasite enters the blood stream to infect hepatocytes, where they become merozoites that infect red blood cells (erythrocytes). Within erythrocytes, merozoites begin a […] cycle of growth and division, after which the parasite is released to infect new red blood cells. Gametocytes, which form within erythrocytes as well, circulate in the bloodstream and are ingested by the mosquito, thereby completing the life cycle. To profile malarial isolates for differential chemical responses and to identify inhibitors of malarial growth, an assay that measures P. falciparum growth and replication within erythrocytes was employed. This assay uses a DNA binding fluorescent dye (SYBR Green) to detect parasite DNA following cell lysis. Because mature erythrocytes lack DNA, only Plasmodium-derived DNA is detected.
The SYBR Green viability assay was adapted from a method described previously (Plouffe et al., 2008). For screening 3 ul culture medium was dispensed into 1536 well black clear bottom plates (Aurora Biotechnologies) using a Multidrop Combi (Thermo Fisher Scientific Inc.), 23 nL compounds in DMSO were added by a pin tool (Kalypsys), and 5 ul of erythrocytes infected with P. falciparum (0.3% parasitemia, 2.5% hematocrit final concentration) were added. The plates were incubated at 37 C in a humidified incubator in 5% CO2 for 72 h, and 2 ul lysis buffer (20 mM Tris HCl, 10 mM EDTA, 0.16% saponin, 1.6% triton X, 10X SYBR Green I supplied as 10,000X […] by Invitrogen) was added to each well. The plates were mixed for 25 sec with gentle shaking and incubated overnight at room temperature in the dark. The following morning, fluorescence intensity at 485(14) nm excitation and 535(25) nm emission wavelengths was measured on an EnVision (Perkin Elmer) plate reader. Plate reads were normalized relative to the control inhibitor (0.29 uM artemisinin) and vehicle (DMSO) wells present on each plate and then corrected by an algorithm using vehicle-only control plates at the beginning and end of the compound plate stack.
Work on COc1ccc(COc2cc3oc(=O)c4cc(C(C)O)ccc4c3cc2OC)cc1 (stereo not given) yielded a parasite growth, % of control (lower = inhibition) of 27.3%. With CC(C)NCC(O)COc1ccc(COCCOC(C)C)cc1 (stereo not given) the parasite growth, % of control (lower = inhibition) was 98%. OC(CN1CCC(Cc2ccc(F)cc2)CC1)c1ccc(Cl)cc1 (stereo not given) gave a parasite growth, % of control (lower = inhibition) of 19.9%. For CC1(C)Cc2c(-c3ccccc3)c(-c3ccc(Cl)cc3)c(CC(=O)O)n2C1, the parasite growth, % of control (lower = inhibition) was 63.6%. C[C@]1(c2nc3c(C(N)=O)cccc3[nH]2)CCCN1 showed a parasite growth, % of control (lower = inhibition) of 85.5%. With CCOC(=O)N1CCC(=C2c3ccc(Cl)cc3CCc3cccnc32)CC1 the parasite growth, % of control (lower = inhibition) was 28.5%. Nc1nc2[nH]cc(CCc3ccc(C(=O)N[C@@H](CCC(=O)O)C(=O)O)cc3)c2c(=O)[nH]1 gave a parasite growth, % of control (lower = inhibition) of 26.3%. Work on CCOc1cc(C=C2C(=O)N(c3ccccc3)N=C2C)cc(Cl)c1OCC(=O)OC yielded a parasite growth, % of control (lower = inhibition) of 106%. In the case of Cc1ccnc(NS(=O)(=O)c2ccc(NC(=O)Nc3ccc(S(=O)(=O)Nc4nccc(C)n4)cc3)cc2)n1, the parasite growth, % of control (lower = inhibition) is reported as 26.2%. With S=C(NCc1ccc2c(c1)OCO2)N1CCN(c2ncnc3c2oc2ccccc23)CC1 the parasite growth, % of control (lower = inhibition) was 63.5% [at 57.5 µM]. With Nc1cccc(S(=O)(=O)N2CCCN(S(=O)(=O)c3ccc4c(c3)OCCO4)CC2)c1 the parasite growth, % of control (lower = inhibition) was 120%. O=C(NOC[C@H](O)CO)c1ccc(F)c(F)c1Nc1ccc(I)cc1F showed a parasite growth, % of control (lower = inhibition) of 95.7%. Compound CN(C(=O)c1ccc(F)cc1C(F)(F)F)C1CCN(c2nnc(-c3ccnn3C)c3ccccc23)CC1 has a parasite growth, % of control (lower = inhibition) of 45.1%. Work on Fc1ccc(Cl)cc1-c1nc(Nc2ccncc2)c2nccnc2n1 yielded a parasite growth, % of control (lower = inhibition) of 30.8%. For O=C(c1cc(Cc2n[nH]c(=O)c3ccccc23)ccc1F)N1CCN(C(=O)C2CC2)CC1, the parasite growth, % of control (lower = inhibition) was 44.7%. COCC(=O)NCC=Cc1ccc2ncnc(Nc3ccc(Oc4ccc(C)nc4)c(C)c3)c2c1 showed a parasite growth, % of control (lower = inhibition) of 29.4%. For c1ccc([C@H]2CN3CCSC3=N2)cc1, the parasite growth, % of control (lower = inhibition) was 63.1%. Compound CCn1cc(C(=O)O)c(=O)c2cc(F)c(N3CCNC(C)C3)c(F)c21 (stereo not given) has a parasite growth, % of control (lower = inhibition) of 83.6%. Work on CCc1cc(Nc2nccc(-c3c(-c4ccc(OC)c(C(=O)Nc5c(F)cccc5F)c4)nc4ccccn34)n2)c(OC)cc1N1CCC(N2CCN(S(C)(=O)=O)CC2)CC1 yielded a parasite growth, % of control (lower = inhibition) of 14.9%. O=C1[C@H](Cc2ccc(O)cc2)N2C(=O)CCN(C(=O)NCc3ccccc3)[C@H]2CN1Cc1cccc2ccccc12 gave a parasite growth, % of control (lower = inhibition) of 40.6%. CS(=O)(=O)c1ccc(C(=O)Nc2ccc(Cl)c(-c3ccccn3)c2)c(Cl)c1 gave a parasite growth, % of control (lower = inhibition) of 97%. Work on Cc1cc(Nc2nc(N[C@@H](C)c3ncc(F)cn3)ncc2Cl)n[nH]1 yielded a parasite growth, % of control (lower = inhibition) of 21.5%. For CCOc1cc(N2CCC(O)CC2)ccc1Nc1ncc2c(n1)N(C)c1ccccc1C(=O)N2C, the parasite growth, % of control (lower = inhibition) was 5.98%. Work on Cc1cnc(NC(=O)C2=C(O)c3ccccc3S(=O)(=O)N2C)s1 yielded a parasite growth, % of control (lower = inhibition) of 61.9%. In the case of CCCC(CCC)C(=O)O, the parasite growth, % of control (lower = inhibition) is reported as 148%. OC(CCN1CCCCC1)(c1ccccc1)C1CC2C=CC1C2 (stereo not given) gave a parasite growth, % of control (lower = inhibition) of 44.2%. In the case of CC(C=CC1=C(C)CCCC1(C)C)=CC=CC(C)=CC(=O)O, the parasite growth, % of control (lower = inhibition) is reported as 81.2% and 51.5%. O=c1n(CCCN2CCN(c3cccc(Cl)c3)CC2)nc2ccccn12 gave a parasite growth, % of control (lower = inhibition) of 72.8%. Compound Cn1cnc([N+](=O)[O-])c1Sc1ncnc2nc[nH]c12 has a parasite growth, % of control (lower = inhibition) of 33.8%. O=C(Nc1ccc(F)c(C(F)(F)F)c1)Nc1nnc(-c2ccncc2)s1 showed a parasite growth, % of control (lower = inhibition) of 25.2%. Work on CC1(C)CNc2cc(NC(=O)c3cccnc3NCc3ccncc3)ccc21 yielded a parasite growth, % of control (lower = inhibition) of 42.2%. Cc1c(C)c2c(c(C)c1O)CCC(C)(COc1ccc(CC3SC(=O)NC3=O)cc1)O2 (stereo not given) gave a parasite growth, % of control (lower = inhibition) of 43.6%. CC(C)(Sc1ccc(CCN(CCCCC2CCCCC2)C(=O)NC2CCCCC2)cc1)C(=O)O showed a parasite growth, % of control (lower = inhibition) of 51.8%. Compound Nc1nc2c(ncn2COCCO)c(=O)[nH]1 has a parasite growth, % of control (lower = inhibition) of 124%. Cc1ccccc1C(C(=O)NC1CCCC1)N(C(=O)Cn1cnc2ccccc21)c1cccc(F)c1 (stereo not given) gave a parasite growth, % of control (lower = inhibition) of 38%. Compound Nc1nccc(-c2ccc3noc(-c4ccc(Cl)cc4)c3c2)n1 has a parasite growth, % of control (lower = inhibition) of 79.2%. Compound COc1ccc2nc(S(=O)Cc3ncc(C)c(OC)c3C)[nH]c2c1 (stereo not given) has a parasite growth, % of control (lower = inhibition) of 72.1%. In the case of CC(C)(C)OC(=O)CN(Cc1ccc(Cl)cc1)Cc1ccc([N+](=O)[O-])s1, the parasite growth, % of control (lower = inhibition) is reported as 26.7%. For COc1cc(Nc2ncc3c(n2)-c2ccc(Cl)cc2C(c2c(F)cccc2OC)=NC3)ccc1C(=O)O, the parasite growth, % of control (lower = inhibition) was 39.4%. Compound N#CC[C@H](C1CCCC1)n1cc(-c2ncnc3[nH]ccc23)cn1 has a parasite growth, % of control (lower = inhibition) of 55.7%.

— PubChem BioAssay (NCATS)
